Bioassay records as filed in PubChem BioAssay.
AI-2 QS modul = modulators of Vibrio harveyi AI-2 quorum sensing system; Vibrio harveyi JMH597 AI-2 luminescence/OD600 ratio, 9 h; hits give low values; strain lacks LuxN and CqsS sensors; 0 = neutral-control median; activity change, % at 7.5 µM; 0.4% of 300,000 active; AID 2094; in the data active means activity change below about -75%, passing the limit was not always enough;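 further: luminescence divided by OD600 gain over 9 h not by final OD600 alone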
Platelet DG rel = platelet dense granule release activity; 0.22% of 300,000 active; inhibition, %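 (compounds screened at 7.5 µM in platelet-rich plasma)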; human platelet-rich plasma, SFLLRN dense granule ATP release, luminescence;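 active means mean replicate score, as percent of positive control, at or above 50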
VLA-4 inh = inhibition in a human VLA-4 binding assay | VLA-4 expressing cells, ligand binding flow cytometry | inhibition, % (about 7 µM as worked out from the volumes in the protocol) | 0.2% of 330,000 active | AID 2557; in the data active means inhibition above about 50%
CHT block = inhibits the human high affinity choline transporter; Q9GZV3; CHT-expressing cells, membrane potential dye, choline response; hits give low values; B-score at 10 µM; 0.86% of 310,000 active;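 active means B-score over 3 SD under the library average, and starting fluorescence ratio not unusually high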;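 further: choline stimulus applied at its EC90 after an EC20 pre-addition; B-score computed on integrated fluorescence ratio after choline addition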
CHT allo act = allosterically activates the human high affinity choline transporter. CHT-expressing cells, membrane potential dye, choline EC20; hits give high values; LV-AA mutant CHT in HEK293 cells. B-score at 10 µM. 0.49% of 310,000 active. AID 488977;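 active means initial fluorescence not abnormally high and integrated response B-score, plate-corrected, over 3 SD above library mean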
HIF act = HIF pathway transcriptional activation. activation, % at 7.5 µM (by protocol). U2OS HRE-luciferase reporter, luminescence; normalized: DMSO 0%, desferrioxamine 100%. 0.32% of 300,000 active;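 active means mean activation of at least 10% of the iron chelator positive control signal, with at least half of replicates also reaching 10%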
CHT block conf = human CHT inhibition, confirmatory screen. CHT-expressing cells, choline membrane potential dye; LV-to-AA substituted CHT, HEK293 cells. AID 493221. 70% of 2,400 active. shares compounds with CHT block. CHT activity remaining % of control (hits give low values), % at 10 µM;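 active means choline transporter activity left, mean of duplicates at 10 µM, below buffer-only control mean minus 3 SD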;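 further: depolarization triggered by choline at its EC90 following an EC20 pre-addition; 0% = hemicholinium-3 full block and 100% = buffer-only control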
HEK293 CHT ctr = activity in parental HEK293 cells lacking CHT. shares compounds with CHT block. membrane potential dye, choline response; active = decrease or increase beyond buffer ±3SD. membrane potential ratio readout (active if shifted either direction beyond buffer ±3SD; no single direction) at 10 µM. 4% of 2,400 active. AID 493222;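 further: parental cells lack the transporter so any hit is non-specific; ratio is peak minus trough fluorescence over baseline after EC90 choline challenge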
* hit, by the source's call. In the library only some 2.2% were active in any assay of this set; here they are far more common.

How did NC(N)=Nc1nc(C2COc3ccccc3O2)cs1 (centres undefined) do in these assays?
AI-2 QS modul: 44.2; Platelet DG rel: 0.3; VLA-4 inh: 11.8; CHT block: -8.76*; CHT allo act: inactive; HIF act: 1.1; CHT block conf: 46.4%*; HEK293 CHT ctr: inactive

What do the screens show for `Cc1ccccc1C(=O)O/N=C/c1c(N2CCOCC2)n(C)c2ccccc12`?
AI-2 QS modul: 0.0; Platelet DG rel: 1.6; VLA-4 inh: 4.0; CHT block: -15.8*; CHT allo act: inactive; HIF act: 0.2; CHT block conf: 36.6%*; HEK293 CHT ctr: inactive

How did Cc1cc(/C=C2\C(=N)N3N=C(CC(=O)N4CCOCC4)SC3=NC2=O)c(C)n1Cc1ccccc1 do in these assays?
AI-2 QS modul: 8.2; Platelet DG rel: -7.6; VLA-4 inh: 1.5; CHT block: inactive; CHT allo act: inactive; HIF act: 0.2

Results for Cc1ccc(CN2CCN(c3cccc4[nH]ccc34)CC2)cc1 ?
AI-2 QS modul: -0.5; Platelet DG rel: -1.4; VLA-4 inh: 0.0; CHT block: inactive; CHT allo act: inactive; HIF act: 0.2

Results for C=CCn1c(=S)[nH]c2cc(C(=O)N3CCN(c4ccccc4OC)CC3)ccc2c1=O ?
VLA-4 inh: 5.5

What do the screens show for `COc1ccc2[nH]c(=O)c(CN(Cc3cccs3)C(=S)Nc3ccccc3)cc2c1`?
AI-2 QS modul: 21.3; Platelet DG rel: -4.9; VLA-4 inh: -17.1; CHT block: -5.34*; CHT allo act: inactive; HIF act: 0.2; CHT block conf: inactive; HEK293 CHT ctr: inactive

How did CCC(=O)N1N=C(c2ccc(NS(C)(=O)=O)cc2)CC1c1ccc(N(C)C)cc1 (centres undefined) do in these assays?
AI-2 QS modul: 7.0; Platelet DG rel: 14.3; VLA-4 inh: 0.0; CHT block: inactive; CHT allo act: inactive; HIF act: 0.5

What do the screens show for `O=c1cc(-c2ccccc2)oc2ccc(O)cc12`?
AI-2 QS modul: 20.5; Platelet DG rel: 4.6; VLA-4 inh: -33.1; CHT block: inactive; CHT allo act: inactive; HIF act: 2.4

How did Cc1cc(C)nc(N/N=C/c2ccccc2OCc2ccc(Br)cc2)n1 do in these assays?
AI-2 QS modul: 17.7; Platelet DG rel: -5.9; VLA-4 inh: 21.9; CHT block: inactive; CHT allo act: inactive; HIF act: 1.8

How did O=C(Nc1nccs1)C1CC(=O)N(c2ccc(Cl)cc2)C1 (centres undefined) do in these assays?
AI-2 QS modul: 41.5; Platelet DG rel: -0.1; VLA-4 inh: -7.9; CHT block: inactive; CHT allo act: inactive; HIF act: -0.7

Results for NC(=O)c1nsc(C(=O)N(Cc2ccc(F)cc2)C(C(=O)NC2CCCC2)c2ccco2)c1N (centres undefined) ?
AI-2 QS modul: 9.1; Platelet DG rel: -5.9; VLA-4 inh: -2.1; CHT block: -7.91*; CHT allo act: inactive; HIF act: -0.2; CHT block conf: inactive; HEK293 CHT ctr: inactive

Results for O=C(N/N=C/c1cc2c(cc1Br)OCO2)c1ccccn1 ?
AI-2 QS modul: 31.4; Platelet DG rel: 21.5; VLA-4 inh: 6.1; CHT block: inactive; CHT allo act: inactive; HIF act: 3.8

Results for COc1cc(NC(=O)c2ccno2)cc(C(=O)Nc2cccc(C(F)(F)F)c2)c1 ?
AI-2 QS modul: 21.3; Platelet DG rel: 1.0; VLA-4 inh: 9.7; CHT block: inactive; CHT allo act: inactive; HIF act: -0.8

Results for O=C(/C=C/c1ccccc1)N1CCC(Cc2ccccc2)CC1 ?
AI-2 QS modul: 32.5; Platelet DG rel: 4.2; VLA-4 inh: 8.4; CHT block: -5.29*; CHT allo act: inactive; HIF act: 1.6; CHT block conf: inactive; HEK293 CHT ctr: inactive

What do the screens show for `CN(CCNC(=O)CN1CCN(Cc2ccccc2Cl)C1=O)Cc1ccccc1`?
AI-2 QS modul: 13.8; Platelet DG rel: 7.0; VLA-4 inh: 2.5; CHT block: -6.47*; CHT allo act: inactive; HIF act: -0.6; CHT block conf: 42.6%*; HEK293 CHT ctr: inactive

How did CC(C)COc1nc2ccccc2nc1N1CCN(C)CC1 do in these assays?
AI-2 QS modul: 22.7; Platelet DG rel: 1.6; VLA-4 inh: -1.3; CHT block: -5.99*; CHT allo act: inactive; HIF act: -6.9; CHT block conf: 41.1%*; HEK293 CHT ctr: inactive
